Records with an inconclusive call do not appear. Entries that show only a call come without a potency. Values without a mark were called inactive. The source made the active and inactive calls. Unless noted, the call rests on the fitted dose curve; in most records, active means well fitted curve in the direction sought with a large enough effect in the repeat runs; inconclusive means weak or mixed curves; inactive means no such curve, though single readings can be large; an effect the other way counts as inactive or inconclusive.
How the values were obtained:
[1] = target: Luciferin 4-monooxygenase (Photinus pyralis) (UniProt P08659); assay: qHTS assay to identify small molecule inhibitors of firefly luciferase (AID 1224835); further: nearly all actives have a fitted effect of over 25% in size; further: potency means the concentration at half of the fitted maximal effect
In short: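 Quantitative HTS format; KM concentrations of both substrates. Purified P. pyralis FLuc activity quantified from luminescence images.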

[2] = qHTS assay to identify small molecule agonists of the constitutive androstane receptor (CAR) signaling pathway - cell viability counter screen (AID 1224836); further: series mostly up to about 92 µM; nearly all actives have a fitted effect of over 45% in size
In short: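 Compound titrations (15 concentrations) went onto HepG2-CYP2B6-hCAR cells 4 h after seeding, alongside PK11195 at a final 0.75 uM; a 23 h, 37 C/5% CO2 incubation preceded CellTiter-Fluor viability measurement.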

[3] = qHTS assay to identify small molecule antagonists of the constitutive androstane receptor (CAR) signaling pathway - cell viability counter screen (AID 1224837); further: series mostly up to about 92 µM; nearly all actives have a fitted effect of over 45% in size
In short: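 CITCO at 50 nM final was added alongside compounds (15 concentrations) to double-stable hCAR/CYP2B6-2.2kb HepG2 cells. Following 23 hr at 37 C, cell viability was quantified by CellTiter-Fluor fluorescence intensity.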

[4] = target: Nuclear receptor subfamily 1 group I member 3 (Homo sapiens) (UniProt Q14994); assay: qHTS assay to identify small molecule antagonists of the constitutive androstane receptor (CAR) signaling pathway (AID 1224838); further: nearly all actives have a fitted effect of over 40% in size
In short: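 Inhibition of CITCO-driven (50 nM final) CYP2B6 reporter expression is measured in HepG2 cells stably carrying hCAR. Fifteen compound concentrations are applied for 24 h at 37 C, followed by luciferase luminescence.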

[5] = target: Nuclear receptor subfamily 1 group I member 3 (Homo sapiens) (UniProt Q14994); assay: qHTS assay to identify small molecule agonists of the constitutive androstane receptor (CAR) signaling pathway (AID 1224839); further: series mostly up to about 92 µM; nearly all actives have a fitted effect of over 15% in size
In short: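 In this screen, CAR-driven CYP2B6 promoter activity is measured by luminescence in HepG2-CYP2B6-hCAR cells after 24 h with test compounds and 0.75 uM PK11195 (final concentration).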

[6] = qHTS assay to identify small molecule antagonists of the estrogen related receptor signaling pathway with the pleiotropic PPARgamma coactivator (PGC) from Tox21 10K library - cell viability counter screen (AID 1224840; active means well fitted cell-killing curve with a large enough effect in the repeat runs, not every such curve was filed as active; further: nearly all actives have a fitted effect of over 40% in size)
In short: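 Readout: fluorescence intensity from CellTiter-Fluor after 30 min at 37 C/5% CO2. Preceded by 17.5 h treatment of PGC/ERR cells with DMSO-dissolved compounds, added 6 h post-seeding.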

[7] = qHTS assay to identify small molecule agonists of the estrogen related receptor signaling pathway with the pleiotropic PPARgamma coactivator (PGC) from Tox21 10K library (AID 1224842); further: nearly all actives have a fitted effect of over 15% in size
In short: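 PGC/ERR reporter cells (NTP line) were seeded 2,000 per well, rested 6 h at 37 C/5% CO2, then pin-dosed with compounds in DMSO for 18 h at 37 C; luciferase read by One-Glo luminescence after 30 min at room temperature.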

[8] = qHTS assay to identify small molecule agonists of the hypoxia (HIF-1) signaling pathway - cell viability counter screen (AID 1224844; calls by dose curve; further: nearly all actives have a fitted effect of over 50% in size)
In short: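 In this counter screen, HRE-bla ME-180 cell viability after 17 hrs of compound exposure at 37C was read by CellTiter-Glo luminescence, multiplexed with the beta-lactamase reporter measurement.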

[9] = target: Thyrotropin receptor (Homo sapiens) (UniProt P16473); assay: qHTS assay to identify small molecule agonists of the thyroid stimulating hormone receptor (TSHR) signaling pathway (AID 1224843; calls by dose curve; further: nearly all actives have a fitted effect of over 45% in size)
In short: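 Using 15 concentrations per compound in triplicate, cAMP production was monitored in TSHR-HEK293 cells after 30 min compound incubation at RT; HTRF reagents followed, with fluorescence intensity recorded after 1 h.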

[10] = qHTS assay to identify small molecule antagonists of the estrogen related receptor signaling pathway with the pleiotropic PPARgamma coactivator (PGC) from Tox21 10K library (AID 1224841; call rule not given here; further: series mostly up to about 92 µM; actives are mostly falling curves and most rising ones were filed inactive; nearly all actives have a fitted effect of over 50% in size)
In short: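 One-Glo luminescence, measured after half an hour at room temperature, quantified reporter output of PGC/ERR cells. These had been plated at 2,000 per well, incubated 6 h, dosed with compounds in DMSO, then kept 18 h at 37 C.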

Sequence of Luciferin 4-monooxygenase (Photinus pyralis) (P08659 whole entry, looked up): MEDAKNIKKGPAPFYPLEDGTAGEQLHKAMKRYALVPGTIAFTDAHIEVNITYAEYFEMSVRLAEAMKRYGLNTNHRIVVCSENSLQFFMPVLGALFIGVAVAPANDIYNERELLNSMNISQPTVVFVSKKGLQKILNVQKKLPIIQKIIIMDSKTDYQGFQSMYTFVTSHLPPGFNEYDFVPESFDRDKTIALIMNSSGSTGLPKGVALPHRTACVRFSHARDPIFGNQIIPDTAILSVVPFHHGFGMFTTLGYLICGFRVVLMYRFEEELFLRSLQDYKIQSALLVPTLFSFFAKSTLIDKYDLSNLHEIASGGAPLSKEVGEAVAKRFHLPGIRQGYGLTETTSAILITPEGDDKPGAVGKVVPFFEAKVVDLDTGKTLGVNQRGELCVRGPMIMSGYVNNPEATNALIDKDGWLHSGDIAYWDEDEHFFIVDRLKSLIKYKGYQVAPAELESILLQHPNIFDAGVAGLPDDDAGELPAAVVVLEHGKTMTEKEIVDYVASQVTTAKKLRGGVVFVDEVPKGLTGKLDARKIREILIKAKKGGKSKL
Sequence of Nuclear receptor subfamily 1 group I member 3 (Homo sapiens) (Q14994 whole entry, looked up): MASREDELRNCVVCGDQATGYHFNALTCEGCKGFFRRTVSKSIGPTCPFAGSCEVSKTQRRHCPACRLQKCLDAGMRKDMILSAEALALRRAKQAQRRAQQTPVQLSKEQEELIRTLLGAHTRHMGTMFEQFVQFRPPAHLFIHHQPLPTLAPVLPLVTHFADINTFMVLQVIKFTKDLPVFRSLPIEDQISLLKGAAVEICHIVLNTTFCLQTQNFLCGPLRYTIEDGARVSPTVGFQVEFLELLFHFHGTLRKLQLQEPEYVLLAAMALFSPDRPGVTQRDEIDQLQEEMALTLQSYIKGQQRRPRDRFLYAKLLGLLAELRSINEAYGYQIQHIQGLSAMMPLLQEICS
Sequence of Thyrotropin receptor (Homo sapiens) (P16473 whole entry, looked up): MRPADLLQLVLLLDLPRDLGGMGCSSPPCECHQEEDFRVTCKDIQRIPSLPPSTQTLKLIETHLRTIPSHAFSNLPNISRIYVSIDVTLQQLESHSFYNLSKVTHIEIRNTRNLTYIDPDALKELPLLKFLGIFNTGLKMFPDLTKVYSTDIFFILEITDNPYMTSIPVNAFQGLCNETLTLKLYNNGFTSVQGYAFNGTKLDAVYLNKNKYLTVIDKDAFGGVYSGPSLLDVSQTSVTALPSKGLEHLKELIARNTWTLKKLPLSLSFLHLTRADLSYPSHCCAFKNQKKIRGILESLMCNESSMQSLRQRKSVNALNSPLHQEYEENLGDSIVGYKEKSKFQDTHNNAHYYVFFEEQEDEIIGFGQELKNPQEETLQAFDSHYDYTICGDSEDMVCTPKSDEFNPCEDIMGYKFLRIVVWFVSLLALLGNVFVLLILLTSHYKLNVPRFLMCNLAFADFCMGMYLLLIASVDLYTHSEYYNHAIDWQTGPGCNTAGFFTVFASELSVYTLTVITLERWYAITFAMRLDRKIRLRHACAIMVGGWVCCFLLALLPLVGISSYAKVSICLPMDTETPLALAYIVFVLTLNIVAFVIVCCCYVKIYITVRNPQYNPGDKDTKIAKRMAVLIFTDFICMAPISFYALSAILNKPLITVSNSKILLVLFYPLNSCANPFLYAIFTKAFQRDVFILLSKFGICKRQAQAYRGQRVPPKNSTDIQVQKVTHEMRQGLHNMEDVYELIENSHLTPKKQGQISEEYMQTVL

| SMILES | Potency [1] | outcome [2] | outcome [3] | Potency [4] | Potency [5] | outcome [6] | Potency [7] | Potency [8] | Potency [9] | Potency [10] |
| --- | --- | --- | --- | --- | --- | --- | --- | --- | --- | --- |
| Nc1c2c(nc3c1CCC3)CCCC2 | inactive | inactive | inactive | inactive | inactive | inactive | inactive | inactive | – | – |
| C[C@@H]1CCC[C@H](C)N1 | inactive | inactive | inactive | inactive | inactive | inactive | inactive | inactive | inactive | – |
| Clc1cc(Cl)c(Cl)nc1Cl | inactive | inactive | inactive | inactive | inactive | inactive | inactive | – | inactive | – |
| CCC(C(=O)NC(=O)NC(C)=O)c1ccccc1 (centres undefined) | inactive | inactive | inactive | inactive | inactive | inactive | inactive | inactive | inactive | inactive |
| CC(=O)c1ccccc1[N+](=O)[O-] | inactive | inactive | inactive | inactive | inactive | inactive | inactive | inactive | inactive | inactive |
| Clc1cc(Cl)cc(Cl)c1 | inactive | inactive | inactive | inactive | inactive | inactive | inactive | inactive | inactive | inactive |
| OCCc1ccccn1 | inactive | inactive | inactive | inactive | inactive | – | – | – | – | – |
| CC(C#N)(CCC(=O)O)N=NC(C)(C#N)CCC(=O)O (centres undefined) | inactive | inactive | inactive | inactive | inactive | inactive | inactive | inactive | inactive | – |
| CC(C)(CCC(=O)O)C(=O)O | inactive | inactive | inactive | inactive | inactive | inactive | – | – | – | – |
| CCCCCCC#CC(=O)OC | inactive | inactive | inactive | inactive | inactive | inactive | inactive | inactive | – | inactive |
| CCCCOCCOC(=O)CCCCCCCCC(=O)OCCOCCCC | inactive | inactive | inactive | inactive | inactive | inactive | inactive | inactive | inactive | inactive |
| CC(COc1ccccc1)NN (centres undefined) | inactive | inactive | inactive | inactive | inactive | inactive | inactive | – | inactive | – |
| CC1=C(C/C=C(\C)CCC[C@H](C)CCC[C@H](C)CCCC(C)C)C(=O)c2ccccc2C1=O | inactive | inactive | inactive | inactive | inactive | inactive | inactive | inactive | inactive | inactive |
| CCN(CC#N)c1cccc(C)c1 | inactive | inactive | inactive | inactive | inactive | inactive | – | inactive | – | – |
| CC1=CCC(O)(C(C)C)CC1 (centres undefined) | inactive | inactive | inactive | inactive | inactive | inactive | – | inactive | inactive | – |
| CC1CCC(CO)CC1 (centres undefined) | inactive | inactive | inactive | inactive | inactive | inactive | – | inactive | inactive | – |
| COc1cc(C(=O)NCc2ccc(OCCN(C)C)cc2)cc(OC)c1OC | inactive | inactive | inactive | inactive | inactive | inactive | – | inactive | inactive | – |
| C=C(C)C(=O)OCC1CCCO1 (centres undefined) | inactive | inactive | inactive | inactive | inactive | inactive | – | inactive | – | – |
| Nc1ccncc1N | inactive | inactive | inactive | inactive | inactive | inactive | – | inactive | inactive | – |
| CCCCOCCOC(=O)COc1cc(Cl)c(Cl)cc1Cl | inactive | inactive | inactive | inactive | inactive | inactive | – | inactive | inactive | – |
| [K+] | inactive | inactive | inactive | inactive | inactive | inactive | – | inactive | inactive | – |
| CC(C)(C)OC(=O)c1cccc(N)c1 | 57.9 µM (active) | inactive | inactive | inactive | inactive | inactive | – | inactive | inactive | – |
| CC(C)=CCC/C(C)=C/C#N | inactive | inactive | inactive | inactive | inactive | inactive | – | inactive | inactive | – |
| C=C(C)C(=O)OCCOCCOCCOCCOC(=O)C(=C)C | inactive | inactive | inactive | inactive | inactive | inactive | – | inactive | inactive | – |
| O=C(O)CCSCCC(=O)O | inactive | inactive | inactive | inactive | inactive | inactive | – | inactive | inactive | – |
| Cc1onc(-c2c(Cl)cccc2Cl)c1C(=O)Cl | inactive | inactive | inactive | inactive | inactive | inactive | – | inactive | inactive | – |
